# In PubChem BioAssay AID1159580 (chemical genetic matrix, 2015):
# Where “and” joins values, the source holds several entries; their conditions need not be identical. Equal entries are not always repeated. In all, about 5,500 compounds went through this assay and about 2,000 (36%) were called active. Another 18% or so got no clear call; they are omitted. Rule as the data show it: active = normalized growth mostly below about 0.91 (no sharp cut-off); inconclusive = no clear call, values can overlap the other calls; inactive = mostly above about 0.92. The list shows a part of the results. The source holds several records for some structures; these can differ, active in one and inactive in another.
# Test: chemical genetic growth profiling, strain panel (AID 1159580);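 also: tested at 20 µM; growth read once vehicle control cultures reached saturation at 30 °C; 1 = growth at the plate median or of vehicle wells; lower values mean less growth of the strain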
# Conditions: S. cerevisiae deletion strains, growth OD
smiles,measurement,setting,value
O=C(O)CCc1nc(-c2ccccc2)c(-c2ccccc2)o1,normalized growth,"locus YAL013W, strain DEP1, stronger effect = lower value",0.974 (inactive)
same,normalized growth,"locus YAL021C, strain ccr4, stronger effect = lower value",0.966 (inactive)
same,normalized growth,"locus YAL026C, strain drs2, stronger effect = lower value",0.929 (inactive)
same,normalized growth,"locus YAL030W, strain snc1, stronger effect = lower value",0.958 (inactive)
same,normalized growth,"locus YAL040C, strain CLN3, stronger effect = lower value",0.978 (inactive)
same,normalized growth,"locus YBL061C, strain skt5, stronger effect = lower value",0.965 (inactive)
same,normalized growth,"locus YBR009C, strain hhf1, stronger effect = lower value",0.964 (inactive)
same,normalized growth,"locus YBR023C, strain chs3, stronger effect = lower value",0.979 (inactive)
same,normalized growth,"locus YBR171W, strain sec66, stronger effect = lower value",0.949 (inactive)
same,normalized growth,"locus YBR229C, strain ROT2, stronger effect = lower value",0.929 (active)
same,normalized growth,"locus YBR231C, strain swc5, stronger effect = lower value",0.96 (inactive)
same,normalized growth,"locus YBR279W, strain paf1, stronger effect = lower value",0.975 (inactive)
same,normalized growth,"locus YCL011C, strain gbp2, stronger effect = lower value",0.943 (inactive)
same,normalized growth,"locus YCL016C, strain dcc1, stronger effect = lower value",0.954 (inactive)
same,normalized growth,"locus YCL061C, strain MRC1 (second series), stronger effect = lower value",0.996 (inactive)
same,normalized growth,"locus YCL061C, strain MRC1, stronger effect = lower value",0.92 (active)
same,normalized growth,"locus YCL069W, strain vba3, stronger effect = lower value",0.965 (inactive)
same,normalized growth,"locus YCR088W, strain abp1, stronger effect = lower value",0.962 (inactive)
same,normalized growth,"locus YDL005C, strain med2, stronger effect = lower value",0.959 (inactive)
same,normalized growth,"locus YDL040C, strain nat1, stronger effect = lower value",0.955 (inactive)
same,normalized growth,"locus YDL101C, strain DUN1, stronger effect = lower value",0.995 (inactive)
same,normalized growth,"locus YDR001C, strain nth1, stronger effect = lower value",0.925 (inactive)
same,normalized growth,"locus YDR069C, strain doa4, stronger effect = lower value",0.954 (inactive)
same,normalized growth,"locus YDR137W, strain rgp1, stronger effect = lower value",0.925 (inactive)
same,normalized growth,"locus YDR150W, strain NUM1, stronger effect = lower value",1 (inactive) and 1.04 (inactive)
same,normalized growth,"locus YDR159W, strain sac3, stronger effect = lower value",0.916 (inactive)
same,normalized growth,"locus YDR195W, strain ref2",0.969 (inactive)
same,normalized growth,"locus YDR297W, strain sur2, stronger effect = lower value",0.955 (inactive)
same,normalized growth,"locus YDR334W, strain swr1, stronger effect = lower value",0.948 (inactive)
same,normalized growth,"locus YDR335W, strain msn5, stronger effect = lower value",0.965 (inactive)
same,normalized growth,"locus YDR363W, strain ESC2, stronger effect = lower value",0.979 (inactive)
same,normalized growth,"locus YDR392W, strain spt3, stronger effect = lower value",0.831 (inactive)
same,normalized growth,"locus YEL003W, strain gim4, stronger effect = lower value",0.943 (inactive)
same,normalized growth,"locus YEL037C, strain rad23, stronger effect = lower value",0.968 (inactive)
same,normalized growth,"locus YEL061C, strain CIN8 (second series), stronger effect = lower value",0.941 (inactive)
same,normalized growth,"locus YEL061C, strain CIN8, stronger effect = lower value",1 (inactive)
same,normalized growth,"locus YER002W, strain NOP16, stronger effect = lower value",0.998 (inactive)
same,normalized growth,"locus YER015W, strain faa2, stronger effect = lower value",0.974 (inactive)
same,normalized growth,"locus YER016W, strain bim1, stronger effect = lower value",0.961 (inactive)
same,normalized growth,"locus YER111C, strain swi4, stronger effect = lower value",0.958 (inactive)
same,normalized growth,"locus YER155C, strain BEM2 (second series), stronger effect = lower value",0.958 (inactive)
same,normalized growth,"locus YFR010W, strain ubp6, stronger effect = lower value",0.958 (inactive)
same,normalized growth,"locus YGL167C, strain pmr1, stronger effect = lower value",0.961 (inactive)
same,normalized growth,"locus YGL173C, strain kem1, stronger effect = lower value",0.958 (inactive)
same,normalized growth,"locus YGL227W, strain vid30, stronger effect = lower value",0.957 (inactive)
same,normalized growth,"locus YGL240W, strain doc1, stronger effect = lower value",0.95 (inactive)
same,normalized growth,"locus YGL253W, strain hxk2, stronger effect = lower value",0.957 (inactive)
same,normalized growth,"locus YGR078C, strain PAC10, stronger effect = lower value",0.909 (active)
same,normalized growth,"locus YGR229C, strain SMI1, stronger effect = lower value",0.976 (inactive)
same,normalized growth,"locus YHR013C, strain ard1, stronger effect = lower value",0.938 (inactive)
same,normalized growth,"locus YHR027C, strain rpn1, stronger effect = lower value",0.971 (inactive)
same,normalized growth,"locus YHR030C, strain SLT2, stronger effect = lower value",0.935 (inactive) and 1.03 (inactive)
same,normalized growth,"locus YHR079C, strain IRE1, stronger effect = lower value",0.967 (inactive)
same,normalized growth,"locus YHR087W, strain rtc3, stronger effect = lower value",0.925 (inactive)
same,normalized growth,"locus YHR142W, strain chs7, stronger effect = lower value",0.963 (inactive)
same,normalized growth,"locus YJL092W, strain hpr5, stronger effect = lower value",0.949 (inactive)
same,normalized growth,"locus YJL095W, strain BCK1 (second series), stronger effect = lower value",0.959 (inactive)
same,normalized growth,"locus YJL095W, strain BCK1, stronger effect = lower value",0.901 (inactive)
same,normalized growth,"locus YJL115W, strain asf1, stronger effect = lower value",0.956 (inactive)
same,normalized growth,"locus YJL129C, strain trk1, stronger effect = lower value",0.926 (inactive)
same,normalized growth,"locus YJL154C, strain vps35, stronger effect = lower value",0.966 (inactive)
same,normalized growth,"locus YJL164C, strain tpk1, stronger effect = lower value",0.954 (inactive)
same,normalized growth,"locus YJL166W, strain qcr8, stronger effect = lower value",0.976 (inactive)
same,normalized growth,"locus YJR043C, strain POL32, stronger effect = lower value",0.959 (inactive)
same,normalized growth,"locus YJR066W, strain TOR1, stronger effect = lower value",0.884 (inactive)
same,normalized growth,"locus YJR075W, strain HOC1, stronger effect = lower value",0.888 (active)
same,normalized growth,"locus YKL160W, strain elf1, stronger effect = lower value",0.982 (inactive)
same,normalized growth,"locus YKL190W, strain CNB1, stronger effect = lower value",0.983 (inactive)
same,normalized growth,"locus YKR026C, strain gcn3, stronger effect = lower value",0.958 (inactive)
same,normalized growth,"locus YKR091W, strain srl3, stronger effect = lower value",0.957 (inactive)
same,normalized growth,"locus YLL001W, strain dnm1, stronger effect = lower value",0.973 (inactive)
same,normalized growth,"locus YLL026W, stronger effect = lower value",0.965 (inactive)
same,normalized growth,"locus YLL041C, strain sdh2, stronger effect = lower value",0.961 (inactive)
same,normalized growth,"locus YLR027C, strain aat2, stronger effect = lower value",0.966 (inactive)
same,normalized growth,"locus YLR039C, strain RIC1, stronger effect = lower value",0.994 (inactive)
same,normalized growth,"locus YLR058C, strain SHM2 (second series), stronger effect = lower value",0.929 (active)
same,normalized growth,"locus YLR085C, strain ARP6, stronger effect = lower value",0.92 (inactive)
same,normalized growth,"locus YLR113W, strain HOG1, stronger effect = lower value",0.787 (active)
same,normalized growth,"locus YLR221C, strain rsa3, stronger effect = lower value",0.935 (inactive)
same,normalized growth,"locus YLR258W, strain gsy2, stronger effect = lower value",0.955 (inactive)
same,normalized growth,"locus YLR262C, strain YPT6 (second series), stronger effect = lower value",0.951 (inactive)
same,normalized growth,"locus YLR262C, strain YPT6, stronger effect = lower value",1.02 (inactive)
same,normalized growth,"locus YLR320W, strain mms22, stronger effect = lower value",0.933 (inactive)
same,normalized growth,"locus YLR342W, strain FKS1, stronger effect = lower value",0.97 (inactive)
same,normalized growth,"locus YLR357W, strain rsc2, stronger effect = lower value",0.985 (inactive)
same,normalized growth,"locus YLR370C, strain arc18, stronger effect = lower value",0.961 (inactive)
same,normalized growth,"locus YLR384C, strain iki3, stronger effect = lower value",0.98 (inactive)
same,normalized growth,"locus YML094W, strain GIM5, stronger effect = lower value",1.02 (inactive)
same,normalized growth,"locus YML120C, strain ndi1, stronger effect = lower value",0.952 (inactive)
same,normalized growth,"locus YMR058W, strain fet3, stronger effect = lower value",0.956 (inactive)
same,normalized growth,"locus YMR125W, strain sto1, stronger effect = lower value",0.938 (inactive)
same,normalized growth,"locus YMR129W, stronger effect = lower value",0.943 (inactive)
same,normalized growth,"locus YMR205C, strain PFK2, stronger effect = lower value",0.954 (inactive)
same,normalized growth,"locus YMR219W, strain ESC1, stronger effect = lower value",0.944 (active)
same,normalized growth,"locus YMR231W, strain pep5, stronger effect = lower value",0.967 (inactive)
same,normalized growth,"locus YMR263W, strain SAP30, stronger effect = lower value",0.9 (active)
same,normalized growth,"locus YMR307W, strain GAS1, stronger effect = lower value",1 (inactive) and 0.949 (inactive)
same,normalized growth,"locus YNL071W, strain lat1, stronger effect = lower value",0.935 (inactive)
same,normalized growth,"locus YNL153C, strain GIM3, stronger effect = lower value",0.964 (inactive)
same,normalized growth,"locus YNL175C, strain NOP13, stronger effect = lower value",0.986 (inactive)
same,normalized growth,"locus YNL183C, strain NPR1, stronger effect = lower value",0.868 (inactive)
same,normalized growth,"locus YNL197C, strain WHI3, stronger effect = lower value",0.987 (inactive)
same,normalized growth,"locus YNL209W, strain ssb2, stronger effect = lower value",0.972 (inactive)
same,normalized growth,"locus YNL224C, strain SQS1, stronger effect = lower value",0.977 (inactive)
same,normalized growth,"locus YNL248C, strain rpa49, stronger effect = lower value",0.974 (inactive)
same,normalized growth,"locus YNL298W, strain CLA4 (second series), stronger effect = lower value",1 (inactive)
same,normalized growth,"locus YNL322C, strain KRE1 (second series), stronger effect = lower value",0.949 (inactive)
same,normalized growth,"locus YNL322C, strain KRE1, stronger effect = lower value",1 (inactive) and 0.926 (active)
same,normalized growth,"locus YNR030W, strain Alg12, stronger effect = lower value",1 (inactive)
same,normalized growth,"locus YNR049C, strain mso1, stronger effect = lower value",0.941 (inactive)
same,normalized growth,"locus YOR001W, strain rrp6, stronger effect = lower value",1 (inactive)
same,normalized growth,"locus YOR070C, strain gyp1, stronger effect = lower value",0.963 (inactive)
same,normalized growth,"locus YOR080W, strain dia2, stronger effect = lower value",0.957 (inactive)
same,normalized growth,"locus YOR083W, strain WHI5 (second series), stronger effect = lower value",1 (inactive)
same,normalized growth,"locus YOR083W, strain WHI5, stronger effect = lower value",0.982 (inactive)
same,normalized growth,"locus YOR106W, strain vam3, stronger effect = lower value",0.973 (inactive)
same,normalized growth,"locus YOR231W, strain MKK1, stronger effect = lower value",0.942 (inactive)
same,normalized growth,"locus YOR265W, strain rbl2, stronger effect = lower value",0.97 (inactive)
same,normalized growth,"locus YOR270C, strain vph1, stronger effect = lower value",0.952 (inactive)
same,normalized growth,"locus YOR290C, strain snf2, stronger effect = lower value",0.93 (inactive)
same,normalized growth,"locus YPL051W, strain arl3, stronger effect = lower value",0.98 (inactive)
same,normalized growth,"locus YPL055C, strain LGE1, stronger effect = lower value",0.996 (inactive)
same,normalized growth,"locus YPL078C, strain atp4, stronger effect = lower value",0.972 (inactive)
same,normalized growth,"locus YPL106C, strain sse1, stronger effect = lower value",0.869 (inactive)
same,normalized growth,"locus YPL240C, strain hsp82, stronger effect = lower value",0.963 (inactive)
same,normalized growth,"locus YPL241C, strain CIN2, stronger effect = lower value",1 (inactive) and 0.984 (inactive)
same,normalized growth,"locus YPL256C, strain CLN2, stronger effect = lower value",0.96 (inactive)
same,normalized growth,"locus YPR135W, strain CTF4, stronger effect = lower value",1.08 (inactive)
